# Measured values as given in PubChem BioAssay AID1053 (University of Pittsburgh Molecular Library Screening Center, 2008).
# Where “and” joins values, the source holds several entries; their conditions need not be identical. Identical values can stand only once. Values without a mark were called inactive. Calls of active or inactive are those of the source. The rule behind the calls is not given here.
# Biological target: Serine/threonine-protein kinase PLK1 (Homo sapiens) (UniProt P53350)
# Experiment: Plk1 polo box domain binding inhibitors, SAR follow-up, biochemical, fluorescence polarization, purchased analogs (AID 1053)
# Details: Plk1 PBD fluorescence polarization peptide binding; at 20 µM; stronger effect = higher value
# Serine/threonine-protein kinase PLK1 (Homo sapiens), sequence (P53350 whole entry, looked up, the tested form may be a part): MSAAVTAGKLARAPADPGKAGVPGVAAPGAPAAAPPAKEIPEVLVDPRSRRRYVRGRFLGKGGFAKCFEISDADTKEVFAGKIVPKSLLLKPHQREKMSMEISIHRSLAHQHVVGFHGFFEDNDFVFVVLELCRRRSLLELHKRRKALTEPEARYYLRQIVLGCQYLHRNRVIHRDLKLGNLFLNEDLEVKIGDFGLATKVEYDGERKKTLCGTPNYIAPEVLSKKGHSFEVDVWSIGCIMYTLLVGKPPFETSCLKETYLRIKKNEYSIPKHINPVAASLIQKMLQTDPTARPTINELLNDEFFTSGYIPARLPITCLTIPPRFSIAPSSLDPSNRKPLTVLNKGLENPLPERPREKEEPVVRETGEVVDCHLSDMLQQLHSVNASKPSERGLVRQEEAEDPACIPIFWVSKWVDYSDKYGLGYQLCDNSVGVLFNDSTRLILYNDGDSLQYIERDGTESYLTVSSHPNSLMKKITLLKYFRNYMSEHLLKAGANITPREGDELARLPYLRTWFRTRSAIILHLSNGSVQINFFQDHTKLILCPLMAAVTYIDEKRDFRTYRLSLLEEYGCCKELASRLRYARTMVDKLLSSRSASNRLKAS
row,SMILES,inhibition
1,CCCC(=O)c1c(O)[nH]c(=O)[nH]c1=O,-47.7% and -64.6%
2,CCN(CC)CCOC(=O)c1ccc(N=Cc2c(O)[nH]c(=O)[nH]c2=O)cc1,-148% and -184%
3,COc1cc(C=C2C(=O)NC(=O)NC2=O)cc(Cl)c1O,-40.9%
4,Cn1nc(-c2ccccc2)nc2c(=O)n(C)c(=O)nc1-2,31.4%
5,Cn1c(O)c(C(=O)c2ccccc2Cl)c(=O)n(C)c1=O,-36.4%
6,O=C1NC(=O)C(=Cc2c3ccccc3cc3ccccc23)C(=O)N1,-41.5%
7,O=C1NC(=O)C(=Cc2cccn2-c2ccc([N+](=O)[O-])cc2)C(=O)N1,-40.9%
8,CCn1nc(-c2ccc([N+](=O)[O-])cc2)nc2c(=O)n(C)c(=O)nc1-2,60.6% (active)
9,CCn1nc(-c2ccccc2Cl)nc2c(=O)n(C)c(=O)nc1-2,43.6%
10,CCOC(=O)c1ccc(N=C(c2ccccc2)c2c(O)n(C)c(=O)n(C)c2=O)cc1,-58.1%
11,CCn1nc(-c2ccccc2)nc2c(=O)n(C)c(=O)nc1-2,-2.54%
12,Cc1ccc(-c2nc3c(=O)n(C)c(=O)nc-3n(C)n2)cc1,43.1%
13,COc1cc(Br)cc(C=C2C(=O)NC(=O)NC2=O)c1O,-39.8%
